Test in all cases: NCI-60 one-dose screen, 48 h (100 = growth as untreated, 0 = no growth, -100 = all killed)
Common to all, as to conditions: 10 µM unless noted

The test system of assay [1] is T-47D breast.
In assay [2] the test system is BT-549 breast.
In assay [3] the test system is MDA-MB-435 melanoma.
Assay [4] relates to SW-620 colon.
The test system of assay [5] is MCF7 breast.
The test system of assay [6] is HCT-116 colon.
In assay [7] the test system is HCC-2998 colon.
The subject of assay [8] is KM12 colon.

Compounds without any hit were thinned out: in the full panel of roughly 83,000, 20% have a hit.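 Values shown are percent growth following 48 h exposure of cells in 96-well plates to a single concentration of compound; below 10 was considered active.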 Unmarked numbers belong to inactive results. The source made the active and inactive calls.

As for `CCOc1cc2ncc(C#N)c(Nc3ccc(F)c(Cl)c3)c2cc1NC(=O)CC1CCSS1` (stereo not given), the growth is -48.4% (active) in assay [1]; -25.3% (active) in assay [2]; -92.1% (active) in assay [3]; -49% (active) in assay [4]; -34.7% (active) in assay [5]; -61.7% (active) in assay [6]. Besides, the growth was -74% (active) in assay [7] and -77.6% (active) in assay [8].

Consider `O=S(=O)(Nc1ccc(I)cc1F)c1ccc(-c2cnc(C3CC3)o2)cc1`, for which the growth was 52% in assay [1]; 45.7% in assay [2]; 2.11% (active) in assay [3]; 27.2% in assay [4]; 27.9% in assay [5]; 40.8% in assay [6]. Also, the figures for the growth in assay [7] and in assay [8] were 76.9% and 52.9%, respectively.

For the compound `O=C1/C(=C/c2ccccc2)SC(=S)N1CCc1ccc(O)cc1`, the growth was 54.3% in assay [1]; 106% in assay [2]; 96.2% in assay [3]; 95.6% in assay [4]; 112% in assay [5]; 95.9% in assay [6]. Moreover, the growth in assay [7] was 107%; in assay [8], 87.8%.

Turning to `CCC([N+](=O)[O-])S(=O)(=O)c1ccc(C)cc1` (stereo not given), the growth was 92.6% in assay [1]; 109% in assay [2]; 113% in assay [3]; 104% in assay [4]; 101% in assay [5]; 98.7% in assay [6]. For the same compound, the values for the growth in assay [7] and in assay [8] were 64.5% and 136%, respectively.

For `OC(c1cc2cc(Cl)c(Cl)cc2c2cc(C(F)(F)F)ccc12)C1CCCCN1` (stereo not given), the growth in assay [1] was -78.6% (active); in assay [2], 76.4%; in assay [3] it was -73.9% (active); in assay [4] it was -74% (active); in assay [5], -87.3% (active); in assay [6], -87.3% (active). Moreover, the values for the growth in assay [7] and in assay [8] were -80.9% (active) and -91.1% (active), respectively.

In the case of `Cc1cc(N2CCCCCC2)nc(NC2CCCC(Nc3ccnc4cc(Cl)ccc34)C2)n1` (stereo not given), the growth in assay [1] was -50.3% (active); in assay [2], -85.1% (active); in assay [3], -87.7% (active); in assay [4] it was -76.9% (active); in assay [5] it was -56.8% (active); in assay [6], -95.9% (active). In addition, the growth in assay [7] was -80.3% (active); in assay [8], -75.5% (active).

For the compound `O=[N+]([O-])c1ccc2c(c1)Cc1cc(F)ccc1-2`, the growth was 94.4% in assay [1]; 105% in assay [2]; 96.9% in assay [3]; 96.3% in assay [4]; 84.4% in assay [5]; 102% in assay [6]. Besides, the growth is 102% in assay [7] and 109% in assay [8].

In the case of `O=C(N=Nc1c(O)[nH]c2ccc(Br)cc12)c1cc(-c2ccccc2)on1`, the growth is 101% in assay [1]; 104% in assay [2]; 95.8% in assay [3]; 103% in assay [4]; 93.2% in assay [5]; 106% in assay [6]. The growth in assay [7] was 103%; in assay [8] it was 100%.

`CC1=C[C@H]2c3c(c(O)c(O)c4oc5cc(O)ccc5c(=O)c34)[C@H](c3cc(O)c(O)c4oc5cc(O)ccc5c(=O)c34)[C@H]2C(C)(C)C1`: the growth is 18.1% in assay [1]; 31.4% in assay [2]; 20% in assay [3]; 19.5% in assay [4]; 15.4% in assay [5]; 1.38% (active) in assay [6]. Further, the growth in assay [7] is 75.4%; in assay [8] it was 15%.

`Clc1ccc2c(NCCCCNc3nc(N4CCOCC4)nc4ccccc34)ccnc2c1`: the growth is 8.21% (active) in assay [1]; 107% in assay [2]; 14.1% in assay [3]; 14.9% in assay [4]; 33.3% in assay [5]; -7.74% (active) in assay [6]. Also, the growth is 58.3% in assay [7] and 33.4% in assay [8].

For `O=c1ccccc(-c2ccc(-c3ccco3)cc2)c1O`, the growth was 28.7% in assay [1]; 28.1% in assay [2]; 26.3% in assay [3]; 27.8% in assay [4]; 15.3% in assay [5]; 21.8% in assay [6]. Moreover, the growth in assay [7] was 41.1%; in assay [8], 23%.

As for `C=CCSSC1N=CNc2nc[nH]c21` (stereo not given), the growth is 22.8% in assay [1]; 47% in assay [2]; 25.5% in assay [3]; 35.8% in assay [4]; 4.28% (active) in assay [5]; 14.5% in assay [6]. Besides, the growth in assay [7] is 44.2%; in assay [8] it was 52.5%.

Turning to `C#CCOc1ccc2ncnc(Nc3cccc(CNC(=O)CCl)c3)c2c1`, the growth was 29.6% [8.25 µM] in assay [1]; 47.7% [8.25 µM] in assay [2]; 49.6% [8.25 µM] in assay [3]; 30.4% [8.25 µM] in assay [4]; 30.4% [8.25 µM] in assay [5]; 26% [8.25 µM] in assay [6]. The results for the growth in assay [7] and in assay [8] were 99% [8.25 µM] and 63.2% [8.25 µM], respectively.

In the case of `O=C(Cc1ccc(/C=C/C(=O)c2ncc[nH]2)cc1)Nc1ccc(F)cc1`, the growth was 19.3% in assay [1]; 22.4% in assay [2]; 32.6% in assay [3]; 4.06% (active) in assay [4]; 11.3% in assay [5]; 26.8% in assay [6]. Moreover, the growth in assay [7] is 79.7%; in assay [8] it was 8.05% (active).

In the case of `COc1cccc(NC(=O)c2sc3nc(C)c(C(C)=O)cc3c2N)c1`, the growth in assay [1] was 54%; in assay [2], 53.7%; in assay [3], -41.1% (active); in assay [4], 39.3%; in assay [5] it was 30.1%; in assay [6], 37.8%. In addition, the growth is 54.5% in assay [7] and 37.8% in assay [8].
